High-throughput results: PubChem, Broad Institute
The full list was thinned out, with hits kept by preference.
BL2 CD40 inh = CD40 pathway inhibition in BL2 cells. BL2 NF-kB luciferase reporter, CD40L-induced, 4 h. inhibition, % at 10 µM. 83,000 tested, 0.94% active;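 active means mean inhibition of at least 50% with a set share of replicates also reaching that level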;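 further: 0% = neutral control wells and 100% = IKK inhibitor VII at 50 µM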
* = called active by the depositor; [ ] = dose if it differs, or a comment.

SMILES	BL2 CD40 inh
O=C(O)[C@H]1[C@H](CO)[C@H]2Cn3c(ccc(-c4ccncc4)c3=O)[C@@H]1N2C(=O)C1CCCCC1	0
C=C(C)[C@@H]1CCC(C)=C[C@H]1c1c(OC)cc(C)cc1OC	5[25 µM]
O=C(C1CC1)N1C[C@@H]2N[C@H](C1)[C@@H]2c1ccc(-c2ccncc2)cc1	70*
COc1cccc(-c2ccc3n(c2=O)C[C@H]2[C@H](CO)[C@@H](C(=O)O)[C@@H]3N2Cc2ccccc2F)c1	5[25 µM]
CC(=O)OC(C)(C)/C=C/C(=O)C(C)(O)C1C(O)CC2(C)C3CC=C4C(CC(O)C(=O)C4(C)C)C3(C)C(=O)CC12C (stereo not drawn)	60*
O=C1CNC[C@H]2[C@@H](c3ccc(Br)cc3)[C@H](CO)N12	-3[25 µM]
FC(F)(F)CN1C[C@@H]2C(c3ccc(Br)cc3)[C@H](C1)N2CC1CC1 (stereo partly drawn)	-4
c1cc(-c2ccc(C3[C@H]4CNC[C@@H]3N4CC3CC3)cc2)ccn1 (stereo partly drawn)	-5
COP(=S)(OC)SCN1C(=O)c2ccccc2C1=O	32*
CC1=NNC(=O)C1Br (stereo not drawn)	52*
C[C@H]1CN([C@@H](C)CO)C(=O)CCCn2cc(nn2)CO[C@H]1CN(C)C(=O)Oc1ccc2ccccc2c1	-2[25 µM]
CN1[C@@H](CO)[C@@H]2c3ccccc3NC[C@@H]21	-11[25 µM]
C/C=C/c1ccc(C2[C@H]3CNC[C@@H]2N3CC2CCCCC2)cc1 (stereo partly drawn)	-1
CN(C)CC#Cc1ccc([C@@H]2[C@H](CO)N3CCCCN(C(=O)Cc4ccccn4)C[C@@H]23)cc1	-7[25 µM]
CC12CCC3C(CCC4(O)CC(O)CCC34C=NO)C1(O)CCC2C1=COC(=O)C1 (stereo not drawn)	56*
C=CCN1[C@@H]2CN(S(C)(=O)=O)C[C@H]1C2c1ccccc1 (stereo partly drawn)	-1
O=[N+]([O-])c1ccc(N2CCOCC2)c2c1no[n+]2[O-]	86*
COC(=O)[C@@H]1[C@@H](CO)[C@@H]2Cn3c(cccc3=O)[C@@H]2N1CC1CC1	4[25 µM]
C=CCN1[C@@H]2CN(CC(F)(F)F)C[C@H]1C2c1ccc(Br)cc1 (stereo partly drawn)	-7
CC12CCC3C(CCC4C(=O)C(=O)CCC43C)C1CCC2=O (stereo not drawn)	4[25 µM]
CCOC(=O)c1ncn2c1C1CCCN1C(=O)c1cc(OC)ccc1-2 (stereo not drawn)	4[25 µM]
COC(=O)[C@@H]1[C@@H](CO)[C@@H]2Cn3c(ccc(-c4cccc(F)c4)c3=O)[C@H]1N2Cc1cccnc1	-9[25 µM]
CN(C)CC#Cc1ccc([C@@H]2[C@@H](CO)N3CCCCN(C(=O)Cc4ccccn4)C[C@H]23)cc1	-5[25 µM]
C/C=C/c1ccc(C2[C@@H]3CN(C(=O)C4CC4)C[C@H]2N3)cc1 (stereo partly drawn)	1
Cc1cccc(S(=O)(=O)N2[C@@H]3c4ccc(-c5ccc(F)cc5)c(=O)n4C[C@H]2[C@H](CO)[C@H]3C(=O)O)c1	-1[25 µM]
SMILES	BL2 CD40 inh
O=C(Cc1ccccn1)N1CCCCN2[C@@H](CO)[C@H](c3ccc(Br)cc3)[C@@H]2C1	-1[25 µM]
COc1cccc(-c2ccc([C@@H]3[C@@H](CO)N4CCCCN(C(=O)Cc5ccncc5)C[C@H]34)cc2)c1	1[25 µM]
CN1CCC2(c3cccc(O)c3)Cc3nc4ccccc4cc3CC2C1 (stereo not drawn)	3[25 µM]
FC(F)(F)CN1C[C@@H]2N[C@H](C1)C2c1ccc(Br)cc1 (stereo partly drawn)	2
CS(=O)(=O)N1C[C@@H]2N[C@H](C1)C2c1ccccc1 (stereo partly drawn)	-5
CC1CC(C)CC(C)C(O)C(C#N)=CC=CCC(C2CCCC2C(=O)O)OC(=O)CC(O)C(C)C1 (stereo not drawn)	94*
OC[C@@H]1Nc2ccc(C#Cc3cccnc3)cc2[C@@H]2NCC[C@H]12	-2[25 µM]
CN1[C@@H]2CN(CC3CC3)C[C@H]1C2c1ccc(Br)cc1 (stereo partly drawn)	-14
CC(C)NC(=O)N1C[C@@H]2C(c3ccc(Br)cc3)[C@H](C1)N2CC1CC1 (stereo partly drawn)	18
O=C(Cc1ccncc1)N1CCCCN2[C@H](CO)[C@H](c3ccc(C#Cc4ccccc4F)cc3)[C@@H]2C1	-12[25 µM]
Cc1ccc(OC(=O)N(C)C[C@H]2OCc3ccccc3-c3c(n(C)c4ccccc34)C(=O)N([C@@H](C)CO)C[C@H]2C)cc1	12[25 µM]
CN(C)CC#Cc1ccc([C@@H]2[C@H]3CN(C(=O)Cc4ccccn4)CCCCN3[C@H]2CO)cc1	-16[25 µM]
COC(=O)[C@H]1[C@H](CO)[C@H]2Cn3c(ccc(C4=CCCCC4)c3=O)[C@@H]1N2C(=O)Cc1ccccn1	-16[25 µM]
CCN(CC)C(=O)c1ccc(NC(=O)c2cccc(S(=O)(=O)N3CCN(Cc4ccccc4)CC3)c2)cc1	17
CC(C)NC(=O)N1C[C@@H]2C(c3ccccc3)[C@H](C1)N2CC1CC1 (stereo partly drawn)	-3
O=C(Cc1cccnc1)N1CCCCN2[C@H](CO)[C@H](c3ccc(C#CC4(O)CCCC4)cc3)[C@H]2C1	6[25 µM]
COc1ccc(CC2C(=O)NC(C)C(=O)N(C)C3C(=O)N(C)C(Cc4ccc(O)c(c4)Oc4ccc(cc4)C3O)C(=O)NC(C)C(=O)NC(C)C(=O)N2C)cc1 (stereo not drawn)	124*
CN1[C@@H]2CN(CC(F)(F)F)C[C@H]1C2c1ccc(Br)cc1 (stereo partly drawn)	13
COC(=O)C=CC(=O)NC1CCC2(O)C3Cc4ccc(O)c5c4C2(CCN3CC2CC2)C1O5 (stereo not drawn)	5[25 µM]
C[C@H]1CCCC(=O)CCC/C=C/c2cc(O)cc(O)c2C(=O)O1	43*
C[C@]12CC[C@@H](O)C[C@@H]1CC[C@@H]1[C@@H]2CC[C@]2(C)[C@@H](C(=O)CO)CC[C@@H]12	-8[25 µM]
CC(=O)N1C[C@@H]2C(c3ccc(Br)cc3)[C@H](C1)N2CC1CC1 (stereo partly drawn)	7
CC(C)=CCCN1CCC(NC(=O)[C@](O)(c2ccccc2)C2CCCC2)CC1	-2[25 µM]
CC(=O)OC1CC2(O)C3CCC4CC(O)CCC4(C)C3CCC2(C)C1C1=CC(=O)OC1 (stereo not drawn)	75*
CC(=O)C1CCC2C3CCC4CC(O)CCC4(C)C3CCC12C#N (stereo not drawn)	1
SMILES	BL2 CD40 inh
Cc1ccc(OC(=O)N(C)C[C@H]2OCc3ccccc3-c3c(n(C)c4ccccc34)C(=O)N([C@@H](C)CO)C[C@@H]2C)cc1	31[25 µM]
COc1cccc(-c2ccc([C@@H]3[C@H]4CN(C(=O)Cc5ccncc5)CCCCN4[C@H]3CO)cc2)c1	-4[25 µM]
Clc1ccc(C2=CCCC3CCC2N3)cn1 (stereo not drawn)	-14[25 µM]
O=C1/C(=C/c2ccccc2)C[C@@]2(O)C3Cc4ccc(O)c5c4[C@@]2(CCN3CC2CC2)[C@H]1O5	85*[25 µM]
CC(=O)OCC12CC(OC(=O)CC(C)C)C(C)=CC1OC1C(O)C(OC(C)=O)C2(C)C12CO2 (stereo not drawn)	65*
COc1ccc2[nH]c(C)c(CCNCc3cn(C)c4ccccc34)c2c1	25
